DT40 TDP1 no CPT = qHTS for Inhibitors of human tyrosyl-DNA phosphodiesterase 1 (TDP1): qHTS in cells in absence of CPT; DT40 Tdp1-/- hTDP1 cells, no CPT, ATP luminescence, 48 h; Potency, µM (highest dose often 46.2 µM), inactives show at the top dose activity change, negative = growth inhibition, hits mostly inhibitors; hit rate 15% among 420,000; AID 686978, 2013; note: potency is the fitted concentration of half-maximal effect; % is set by controls: 0 for no effect and ±100 for the full control effect; nearly all actives have a fitted effect of over 55% in size
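Luminescent ATP content (CellTiter-Glo) served as the growth readout. Knockout chicken DT40 cells expressing human TDP1 were exposed to compounds without camptothecin for a minimum 48 hr at 37 °C.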
IL-1B inflam inh = inflammasome signaling inhibition, IL-1 beta readout; activity change, % at 57.5 µM; THP-1 LPS/ATP IL-1B secretion, AlphaLISA, 16 h; stronger effect = lower value; hit rate 4.7% among 360,000; in the data active = activity change below about -50%; inconclusive = mostly about -30% to -49%; note: % is set by controls: 0 for no effect and ±100 for the full control effect
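Secreted IL-1B measured by AlphaLISA bead assay after 16 h compound exposure of THP-1 cells; compounds (final up to 57.5 uM) added 1 h before LPS (250 ng/mL) and ATP (1.25 mM) stimulation; lower signal means less secretion.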
DT40 TDP1 CPT = DT40-hTDP1 cell growth loss with CPT. hit rate 12% among 420,000. Potency, µM (highest dose often 46.2 µM), without a hit: top-dose activity change, negative = growth inhibition, most hits filed as inhibitors. chicken DT40 Tdp1-/-;hTDP1 cells + 20 nM CPT, ATP luminescence, 48 h. AID 686979; note: potency is the fitted concentration of half-maximal effect; % is set by controls: 0 for no effect and ±100 for the full control effect; nearly all actives have a fitted effect of over 55% in size
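Cell growth measured by CellTiter-Glo luminescence after a minimum 48 h, 37 C compound exposure with 20 nM CPT in Tdp1-knockout DT40 cells stably expressing hTDP1, seeded 400/well; qHTS titration format.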
ClpP mod = qHTS Assay for Activators of ClpP; ATP-dependent Clp protease proteolytic subunit (Bacillus subtilis (strain 168)), P80244; purified B. subtilis ClpP, FRET peptide cleavage, 20 min; Potency, µM (doses to about 57.5 µM), inactives show at the highest dose activity change, negative = active; hit rate 1.9% among 340,000; AID 651965, 2013; active = well fitted falling curve with a large enough effect; inconclusive = small, poorly fitted or top-dose-only effect; inactive = no such curve, though single readings can be large or run the other way; note: potency is the fitted concentration of half-maximal effect; the source files actives as falling curves though it sought activators and does not explain the sign; nearly all actives have a fitted effect of over 65% in size
Target sequence (P80244 whole entry, looked up): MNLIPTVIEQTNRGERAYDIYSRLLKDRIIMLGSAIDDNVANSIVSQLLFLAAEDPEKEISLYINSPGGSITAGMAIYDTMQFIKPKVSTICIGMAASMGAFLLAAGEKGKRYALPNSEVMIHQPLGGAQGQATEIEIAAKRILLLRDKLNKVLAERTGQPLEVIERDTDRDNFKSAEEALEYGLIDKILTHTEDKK
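Purified B. subtilis ClpP, 10 microg/mL final in Tris/HCl pH8 with KCl, BSA, glycerol and Tween-20, cleaved an Abz/nitrotyrosine-quenched decapeptide. Fluorescence (ex 320, em 430) was read at 0 and 20 min at room temperature. Delta was normalized to 5.8 microM ADEP and DMSO/no-enzyme controls.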
D3 antag = D3 dopamine receptor (human) antagonism | P35462 | D3R cells, DiscoveRx beta-arrestin luminescence, antagonist mode; stronger effect = lower value | max response, negative = inhibition, % | hit rate 2.5% among 360,000; in the data active = max response below about -50%; inconclusive = no clear call, values can overlap the other calls; note: % is set by controls: 0 for no effect and ±100 for the full control effect
Target sequence (P35462 whole entry, looked up): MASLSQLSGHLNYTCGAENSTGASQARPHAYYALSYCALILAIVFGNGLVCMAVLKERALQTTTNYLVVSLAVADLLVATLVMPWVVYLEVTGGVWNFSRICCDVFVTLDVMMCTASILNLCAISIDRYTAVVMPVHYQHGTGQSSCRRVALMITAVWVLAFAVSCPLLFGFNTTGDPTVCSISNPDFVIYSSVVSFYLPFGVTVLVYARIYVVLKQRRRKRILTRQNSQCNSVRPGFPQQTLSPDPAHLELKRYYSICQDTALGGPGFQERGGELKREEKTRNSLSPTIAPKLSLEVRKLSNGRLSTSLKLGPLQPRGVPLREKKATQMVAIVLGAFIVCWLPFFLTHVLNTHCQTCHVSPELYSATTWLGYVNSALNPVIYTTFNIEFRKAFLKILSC
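Cells plated overnight at 1500 cells/well, then exposed to library compounds with dopamine controls for 90 minutes at 37 degrees C. DiscoveRx reagent added for 30–60 minutes at room temperature; luminescence read, quantitative HTS format.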
DRD3 agonist = D3 dopamine receptor (human) agonism; max activation, %; D3R DiscoveRx beta-arrestin cells, luminescence, 90 min; hit rate 0.58% among 410,000; AID 652048; in the data active = max activation above about 30%; note: 0% is about no effect
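Agonist mode: compounds and dopamine controls were applied to plated cells for 90 min at 37 degrees C after an overnight attachment at 1500 cells/well. Luminescent read-out followed 30 - 60 minutes at room temperature with DiscoveRx detection reagent.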
* = called active by the depositor. Sampled rows, rich in hits. Any-hit rate of the full collection: about 21%. Unless noted, calls come from the whole dose curve; as a rule, active = well fitted inhibition curve with a large enough effect; inconclusive = small, poorly fitted or top-dose-only effect; inactive = flat fitted curve, though single readings scatter.

`COc1ccc2c(C)cc(N3CCN(c4ccc(F)cc4)CC3)nc2c1` gave DT40 TDP1 no CPT inconclusive, IL-1B inflam inh 15.7, DT40 TDP1 CPT inconclusive, ClpP mod 28.2µM*, D3 antag -23.4 and DRD3 agonist -9.6.
For O=C1c2ccc(Oc3cccc([N+](=O)[O-])c3)cc2C(=O)N1c1ccccn1 the results were DT40 TDP1 no CPT inconclusive, IL-1B inflam inh 2.4, DT40 TDP1 CPT inconclusive, ClpP mod 1.5%, D3 antag -4.5 and DRD3 agonist -0.5.
O=C(Nc1cc(F)ccc1F)C1CCN(S(=O)(=O)c2cccc3nonc23)CC1 was read as DT40 TDP1 no CPT -20.2%, IL-1B inflam inh -2.7, DT40 TDP1 CPT 9.8%, D3 antag -3.3 and DRD3 agonist -2.1.
Screening Cc1sc2c3ccsc3ccc2[n+]1C returned DT40 TDP1 no CPT 16.4µM*, IL-1B inflam inh -100.0*, DT40 TDP1 CPT 13µM*, D3 antag -22.4 and DRD3 agonist -5.6.
For O=C1[C@@H](c2ccccc2)CC[C@@H]2C=CC[C@H]3CCN1[C@@H]32 the results were DT40 TDP1 no CPT 16.4µM*, IL-1B inflam inh 3.6, DT40 TDP1 CPT inconclusive, ClpP mod 2.2%, D3 antag inconclusive and DRD3 agonist -7.1.
`CCN(CC)S(=O)(=O)c1ccc(C)c(NC(=O)CN(C)C)c1` gave DT40 TDP1 no CPT -14.1%, IL-1B inflam inh -15.0, DT40 TDP1 CPT -6.3%, D3 antag -14.5 and DRD3 agonist -10.3.
`O=c1c2cccc3c2c(nn1CN1CCOCC1)-c1ccccc1-3` gave DT40 TDP1 no CPT 20.6µM*, IL-1B inflam inh -13.8, DT40 TDP1 CPT inconclusive, ClpP mod -11.9%, D3 antag 7.6 and DRD3 agonist 0.6.
For CC1CCN(C(=O)CNC(=O)CNC(=O)Cc2ccccc2)CC1 the results were DT40 TDP1 no CPT 6.6%, IL-1B inflam inh 6.1, DT40 TDP1 CPT -10.0%, ClpP mod 1.9%, D3 antag 6.8 and DRD3 agonist 6.4.
Screening O=C(c1cc(-c2ccc(F)cc2)nc2ccccc12)N1CCC1 returned DT40 TDP1 no CPT inconclusive, IL-1B inflam inh 5.0, DT40 TDP1 CPT inconclusive, D3 antag 8.2 and DRD3 agonist 0.8.
Screening CCc1cc(=O)oc2cc(C)cc(OCC(=O)NCCCN3CCOCC3)c12 returned DT40 TDP1 no CPT 7.3%, IL-1B inflam inh -10.4, DT40 TDP1 CPT 2.0%, ClpP mod 4.0%, D3 antag -9.2 and DRD3 agonist 2.6.
Cc1cc(Oc2ccc(Cl)cc2)nc(-c2ccccn2)n1 was read as DT40 TDP1 no CPT 5.17µM*, IL-1B inflam inh 46.1, DT40 TDP1 CPT 5.17µM*, D3 antag 6.1 and DRD3 agonist -14.4.
For Cc1cc(C)nc(N/N=C/C2=C(N3CCOCC3)C(=C/c3ccccc3)/CC2)n1 the results were DT40 TDP1 no CPT 11.6µM*, IL-1B inflam inh -23.2, DT40 TDP1 CPT 16.4µM*, ClpP mod -1.1%, D3 antag -17.2 and DRD3 agonist 13.0.
`Cc1cccc(NC(=O)C2CCCN(S(=O)(=O)c3c(C)noc3/C=C/N(C)C)C2)c1C` (configuration not stated) gave DT40 TDP1 no CPT inconclusive, DT40 TDP1 CPT inconclusive, ClpP mod -5.4% and DRD3 agonist 3.2.
`Cc1ccccc1OCCNc1cc(N2CCN(CCO)CC2)ccc1[N+](=O)[O-]` gave DT40 TDP1 no CPT inconclusive, IL-1B inflam inh -76.3*, DT40 TDP1 CPT inconclusive, ClpP mod -4.0%, D3 antag -64.4* and DRD3 agonist -13.8.
For OCCNc1nc(N2CCCCC2)nc2ccccc12 the results were DT40 TDP1 no CPT -13.7%, IL-1B inflam inh 11.6, DT40 TDP1 CPT -5.0%, D3 antag -8.5 and DRD3 agonist -6.9.
COc1ccc(C(=O)NNC(=S)NC(=O)c2ccco2)cc1 was read as DT40 TDP1 no CPT 8.2µM*, IL-1B inflam inh 122.5, DT40 TDP1 CPT 5.17µM*, ClpP mod 0.5%, D3 antag -57.5* and DRD3 agonist 1.9.
Screening C/C(=N\NC(=S)NCc1ccccc1)c1ccc2ccccc2c1 returned DT40 TDP1 no CPT 7.31µM*, IL-1B inflam inh 15.8, DT40 TDP1 CPT 6.51µM*, ClpP mod -3.7%, D3 antag -4.5 and DRD3 agonist 4.8.
`CCN(CC)CCCN(Cc1cc2cc(OC)ccc2[nH]c1=O)C(=O)Nc1ccc(F)cc1` gave DT40 TDP1 no CPT 20.6µM*, IL-1B inflam inh -51.5*, DT40 TDP1 CPT 16.4µM*, ClpP mod 28.2µM*, D3 antag inconclusive and DRD3 agonist -8.0.
For CCN(CC)c1nn2c(=O)c(C(=O)NCc3cccc(C)c3)cnc2s1 the results were DT40 TDP1 no CPT 16.4µM*, DT40 TDP1 CPT inconclusive, ClpP mod inconclusive and DRD3 agonist 5.8.
CCCOc1ccc(C(=O)NNC(=S)NC(=O)c2ccco2)cc1 was read as DT40 TDP1 no CPT 2.91µM*, IL-1B inflam inh -3.7, DT40 TDP1 CPT 3.26µM*, ClpP mod -3.4%, D3 antag -21.9 and DRD3 agonist 0.7.
For CCOC(=O)N(C)c1c(CC)nc2c(OCC(=O)C(C)(C)C)cccn12 the results were DT40 TDP1 no CPT -20.4%, IL-1B inflam inh 7.7, DT40 TDP1 CPT -22.0%, ClpP mod 0.3%, D3 antag 13.8 and DRD3 agonist 7.1.
`CC(C)n1cnc(S(=O)(=O)N2CCCC(C(=O)NCc3ccccc3Cl)C2)c1` (configuration not stated) gave DT40 TDP1 no CPT -21.0%, DT40 TDP1 CPT -23.6%, ClpP mod -1.5% and DRD3 agonist -17.6.
COCCN(C(=O)COC(=O)/C=C/c1ccc(OC)c(OC)c1)c1c(N)n(Cc2ccccc2)c(=O)[nH]c1=O was read as DT40 TDP1 no CPT -3.3%, IL-1B inflam inh 5.6, DT40 TDP1 CPT -7.4%, ClpP mod inconclusive, D3 antag -68.8* and DRD3 agonist -3.3.
CCOC(=O)c1cnc2cc(C(F)(F)F)ccc2c1N1CCN(c2cccc(Cl)c2)CC1 was read as DT40 TDP1 no CPT 23.1µM*, DT40 TDP1 CPT inconclusive, ClpP mod -0.8% and DRD3 agonist -5.2.
`COc1ccccc1-n1c(=O)c2c3c(sc2n(C)c1=O)CN(C(C)=O)CC3` gave DT40 TDP1 no CPT -3.5%, DT40 TDP1 CPT 13.0%, ClpP mod 2.0% and DRD3 agonist 6.9.

Assay outcomes (PubChem BioAssay)
